Shown are actives, neighbours in structure and some others; about 13% of the full set was active somewhere.
Shiga inhibitor = blocks Shiga toxin action in Vero cells. inhibition, % at 38.7 µM. actives 9.2% (n = 290,000). Vero cells, Shiga toxin protein synthesis inhibition reporter; in the data active = inhibition mostly above about 28%, no sharp cut-off; inactive = mostly below about 43%; also: 0% is about no effect
FMDV inh = antivirals against foot and mouth disease virus. FMDV antiviral cell-based qHTS. Potency, µM (doses to about 57.9 µM), without a hit: top-dose activity change, negative = inhibition, hits mostly inhibitors. actives 1.2% (n = 410,000). AID 1159524; calls by dose curve; tested in HEK293T cells; also: read-out not given here; potency is read from the fitted curve at half-maximal effect; % is scaled to controls: 0 for no effect and ±100 for the full control effect; nearly all actives have a fitted effect of over 45% in size
LASV entry inh = blocks Lassa virus binding to or entry into cells; Lassa virus pseudotype entry inhibition, cell reporter; Potency, µM (highest dose often 37.9 µM), without a hit: at the top dose activity change, negative = inhibition, actives largely listed as inhibitors; actives 1.2% (n = 300,000); AID 540256; calls by dose curve; tested in HEK293 cells; also: potency is read from the fitted curve at half-maximal effect; % is scaled to controls: 0 for no effect and ±100 for the full control effect; nearly all actives have a fitted effect of over 50% in size
HCV inhibitor = blocks hepatitis C virus | Huh7.5.1 HCVcc-Cre infection, luciferase reporter, 44 h | Potency, µM (series often up to 41.8 µM), for the others: top-dose activity change, negative = inhibition, usual class: inhibitors | actives 3.4% (n = 340,000); active = well fitted inhibition curve with a large enough effect; inconclusive = small, poorly fitted or top-dose-only effect, or another doubt; inactive = no such curve, though single readings can be large or run the other way; also: potency is read from the fitted curve at half-maximal effect; % is scaled to controls: 0 for no effect and ±100 for the full control effect
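Antiviral activity was scored by luciferase reporter output from cells infected with HCVcc-Cre (~0.5 moi) in presence of compound, 44 h infection period, cells seeded 1,000/well 4 h prior.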
CHX counter = affects cycloheximide protein synthesis inhibition readout, counter-screen. AID 2314. actives 12% (n = 300,000). cell reporter, cycloheximide protein synthesis inhibition counterscreen. max response, %; in the data active = max response mostly above about 13%, no sharp cut-off; inactive = mostly below about 14%; also: read at 38.3 µM for the half of the compounds with a filed dose; 0% is about no effect
MARV entry inh = blocks Marburg virus binding to or entry into cells. actives 1.8% (n = 300,000). Potency, µM (doses to about 37.8 µM), for inactives: top-dose activity change, negative = inhibition, most hits filed as inhibitors. AID 540276. Marburg virus pseudotyped entry inhibition, cell reporter; calls by dose curve; tested in HEK293 cells; also: potency is read from the fitted curve at half-maximal effect; % is scaled to controls: 0 for no effect and ±100 for the full control effect
Starred values were filed as active, the others as inactive; i = inactive; ? = inconclusive; . = no result given; [ ] = another dose, or the depositor's remark.

SMILES | Shiga inhibitor | FMDV inh | LASV entry inh | HCV inhibitor | CHX counter | MARV entry inh
CN(C)CCNc1nc2sc3c(c2c(=O)n1CCc1ccccc1)CCCCC3 | -12.4 | -22.9% | . | ? | -1.2 | .
CC1(C)C(=O)Nc2ccccc2N1C(=O)CN1C(=O)NC(CCc2ccccc2)C1=O (centres undefined) | -8.4 | -12.9% | . | 4.4% | -2.7 | .
Cc1ccc(C(=O)NCCCNC(=O)Cc2ccccc2)cn1 | -14.7 | 25.3% | -6.5% | -2.7% | -4.4 | 9.1%[46.1 µM]
CCOCCCNC(=O)/C(C#N)=C/c1ccc(-c2ccc(S(=O)(=O)N3CCOCC3)cc2)o1 | -9.5 | -11.3% | ? | ? | -5.4 | ?
Cc1ccc(C)c(NC(=S)N/N=C2\CCc3ccccc32)c1 | 13.9 | 9.1% | . | 10µM* | 14.0 | .
CC1CN=C(Nc2ccc(F)c(Cl)c2)S1 (centres undefined) | 77.0* | -7.9% | 5.3%[46.1 µM] | -1.8% | 14.7 | -17.7%[46.1 µM]
Cc1ccc(NC(=O)Nc2ccc(S(N)(=O)=O)cc2)cc1 | 49.3* | 20.7% | 3.8% | -20.3% | 30.1* | ?
COc1ccc(CNC(=O)C2CCN(C(=O)N3CCOc4ccc(C)cc43)CC2)cc1 | -19.5 | -14.1% | ? | 2.9% | -2.1 | -1.6%
COc1ccc(NS(=O)(=O)c2cc(NC(=O)c3ccc(Cl)cc3)ccc2N2CCOCC2)cc1 | . | 66.6% | ? | 7.94µM* | . | 1.12µM*
Cc1ccccc1C(=O)NNC(=S)NC(=O)c1cccs1 | 20.5 | 1.5% | . | ? | 21.4* | .
CCCCCCCCCCCCCCCC[N+](C)(C)CCN(Cc1ccc(OC)cc1)c1ncccn1 | . | 28.2µM* | . | 2.82µM* | . | .
Cc1c(C(=O)Nc2cccc(Cl)c2)oc2ccc(S(=O)(=O)N3CCCCCC3)cc12 | . | -27.3% | 4.1%[46.1 µM] | . | . | .
O=C(COC(=O)c1cc([N+](=O)[O-])ccc1N1CCCC1)Nc1ccccc1OC(F)F | . | ? | -3.5% | 12.6µM* | . | -3.6%
CCCOc1cccc(-c2nnc(NC(=O)c3ccco3)s2)c1 | 17.5 | 49.9% | . | -7.5% | 14.8 | .
CC(C)(C)Nc1nc(SCC(=O)Nc2ccccc2Cl)nc(N2CCOCC2)n1 | -10.7 | -4.0% | ? | -22.8% | 12.7 | ?
O=C(Nc1cccc(S(=O)(=O)N2CCCCC2)c1)c1ccc(OCC2CCCO2)cc1 (centres undefined) | 44.6 | ? | ? | ? | 5.7 | ?
N/C(Cc1cccs1)=N\OC(=O)COc1ccccc1 | 33.2 | 18.2% | 14.4% | 18.7% | 22.4* | ?
N#CCSc1nc2ccccc2c(=O)n1CCC(=O)NC1CCCCC1 | -12.9 | -7.2% | 9.9% | -7.5% | -2.9 | ?
CCN(CC)Cc1c(O)ccc2c(=O)c(-c3ccccc3)coc12 | . | 30.9% | . | -12.2% | 31.0* | .
Cc1cccc(C(c2sc3nc(-c4ccco4)nn3c2O)N2CCN(c3ccccc3F)CC2)c1 (centres undefined) | . | 28.6% | -1.1%[46.1 µM] | . | . | .
CCc1nn2cc(-c3ccccc3)nc2s1 | 4.7 | -89.4% | 8.2µM* | 7.4% | 6.4 | 18.3µM*
CC1(C)CC(=O)C=C(c2ccc(I)cc2)C1 | . | 16.1% | . | ? | . | .
CN(c1cccc(NC(=O)c2ccc(Cl)c(S(=O)(=O)Nc3ccccc3)c2)c1)S(C)(=O)=O | 4.6 | 19.0% | -24.2% | 10µM* | 4.7 | 3.66µM*
COc1ccc2c(c1)nc(SCC(=O)c1cccs1)n2C | 55.2 | . | 13.4% | -8.9% | 40.9* | 27.4%
COc1ccc(N(C)S(=O)(=O)c2ccc(Cl)c(C(=O)NCCc3ccc(Cl)cc3)c2)cc1 | 20.1 | -14.3% | ? | 10µM* | 6.2 | ?
SMILES | Shiga inhibitor | FMDV inh | LASV entry inh | HCV inhibitor | CHX counter | MARV entry inh
COc1cccc(Cn2c(-c3nonc3NC(C)=O)nc3ccccc32)c1 | . | -15.6% | -13.2%[46.1 µM] | . | . | ?
COc1cccc2cc(-c3nc4ccccc4o3)c(=O)oc12 | 106.5* | 10.0% | ? | -13.0% | 45.1* | 1.0%[46.1 µM]
CN(c1ccccc1)S(=O)(=O)c1cccc(C(=O)OCC(=O)NCc2ccco2)c1 | 13.2 | -21.3% | -0.1% | 0.2% | 12.3 | 2.9%[46.1 µM]
CC(O)C(=O)N/N=C/c1cccc(Cl)c1Cl (centres undefined) | -17.9 | 36.5% | 13.2% | 6.5% | 19.8* | 20.0%
COc1ccc(OC)c(C2C=C(C34CC5CC(CC(C5)C3)C4)NC(=S)N2)c1 (centres undefined) | -7.1 | -0.9% | ? | 2.51µM* | 0.4 | 7.08µM*
CCNC(=O)c1ccc(NC(=O)N2CCCCc3ccccc32)cc1 | . | -16.9% | -2.0%[46.1 µM] | . | . | .
Cc1ccnc(NC(=O)CCNC(=O)c2ccc(Cl)cc2)c1 | -13.6 | 0.0% | . | 18.9% | -0.5 | .
COc1cc(NC(=O)COc2cc(C)cc3oc(=O)cc(C)c23)cc(OC)c1OC | . | -4.2% | . | . | . | .
COC(=O)c1c(C)[nH]c(C(=O)OCc2csc(CC(=O)Nc3ccccc3C)n2)c1C | . | -24.5% | -6.6% | ? | . | 10µM*
COCC(=O)N1CCCC(C)(C(=O)Nc2cccc(Oc3ccccc3)c2)C1 (centres undefined) | . | -13.1% | . | . | . | .
COc1ccccc1NC(=O)c1csc2c1CCC(C)C2 (centres undefined) | 66.9* | 44.4% | . | -12.8% | 50.9* | .
CCNS(=O)(=O)c1ccc(C(=O)Nc2ccccc2)cc1 | -5.3 | 25.6% | -4.2% | 8.0% | 11.6 | 7.3%
CCOC(=O)c1ccc(NC(=S)N(CCCN2CCCC(C)C2)Cc2cccs2)cc1 (centres undefined) | -7.0 | 7.2% | ? | -8.9% | -1.8 | ?
COc1ccc(C)cc1NC(=O)NC1CCCc2ccccc21 (centres undefined) | -2.8 | 11.3% | 12.3%[46.1 µM] | ? | -4.5 | 2.1%[46.1 µM]
CCC(C)(C)n1nnnc1C(c1ccccc1OC)N1CCN(C(=O)c2ccco2)CC1 (centres undefined) | 40.7 | -2.1% | -1.3% | 14.1% | 11.2* | 2.4%[46.1 µM]
Nc1c(-c2ccc3c(c2)OCCO3)oc2ccccc2c1=O | 69.7* | 15.7% | -20.1% | -22.1% | 33.0* | ?
Cn1nc(-c2ccc(Cl)cc2)c2cc(C(=O)N3CCN(C(=O)c4ccco4)CC3)sc21 | -14.9 | ? | . | 8.3% | -0.4 | -0.7%
Cc1ccc(-n2c3nc(=O)[nH]c(=O)c-3cc3cc([N+](=O)[O-])ccc32)cc1 | 1.8 | 31.6µM* | ? | 30.6% | 3.4 | ?
CCCN1CCC(=O)N(CCSc2ccc(OC)cc2)CC1 | 11.5 | -4.7% | . | -28.8% | 9.5 | .
COc1ccc(-c2cn3cc([N+](=O)[O-])ccc3n2)cc1OC | 80.3* | 57.9% | . | -5.7% | 41.3* | .
Cc1nn(C)c(C(=O)N/N=C/c2cccc3ccccc23)c1Cl | 42.9* | 28.6% | ? | 13.8% | 10.7* | 7.5%
Cc1ccc(C2=NS(=O)(=O)N(C)C(C(=O)Nc3ccc4c(c3)OCO4)=C2)cc1 | 17.7* | -12.8% | . | ? | 18.1* | .
CC(=O)N1CCN(S(=O)(=O)c2cccc(C(=O)OCN3C(=O)c4ccccc4C3=O)c2)CC1 | 10.8 | -7.4% | 1.3% | -8.1% | 9.7 | -0.8%
CC(C)(C)c1ccc(OCC(=O)Nc2ccc(-c3nc4cccnc4o3)cc2)cc1 | 11.7 | 12.1% | 14.8% | 13.0% | 9.2 | 28.8%
COc1ccc(C(CNC(=O)C(C)c2ccc3cc(OC)ccc3c2)N(C)C)cc1 (centres undefined) | 17.8 | 18.2% | ? | -22.7% | 4.1 | ?
CCOc1cccc(/C=N/NC(=O)c2ccc3c(c2)OCCO3)c1O | 81.6* | 9.6% | ? | ? | 29.3* | ?
O=C(N/N=C/c1cccs1)c1ccc2nc[nH]c2c1 | 49.3 | 46.1% | . | 10.8% | 20.4 | .
COc1ccccc1N1C(=O)C2CCC(c3ccccc3)CC2C1=O (centres undefined) | -13.7 | 22.4µM* | ? | 4.4% | -5.7 | 5.8%

Bioassay records as filed in PubChem.
